“And” between values parts separate entries of the source, which are not always exact repeats. Equal entries are not always repeated. In all, about 5,500 compounds went through this assay and about 2,000 (36%) were called active. Inconclusive results (about 18%) are left out. Rule as the data show it: active = normalized growth mostly below about 0.91 (no sharp cut-off); inconclusive = no clear call, values can overlap the other calls; inactive = mostly above about 0.92. Some of the results follow.
Assay: chemical genetic growth profiling, strain panel (AID 1159580);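 also: tested at 20 µM; growth read once vehicle control cultures reached saturation at 30 °C; 1 = growth at the plate median or of vehicle wells; lower values mean less growth of the strain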
Settings: S. cerevisiae deletion strains, growth OD

CC[C@@H](C(=O)[C@@H](C)[C@@H](O)[C@H](C)[C@@H]1O[C@@H]([C@@H](CC)C(=O)O)CC[C@@H]1C)[C@H]1OC2(C=C[C@@H](O)[C@]3(CC[C@@](C)([C@H]4CC[C@](O)(CC)[C@H](C)O4)O3)O2)[C@H](C)C[C@@H]1C (some centres undefined)
normalized growth (locus YAL013W, strain DEP1, stronger effect = lower value): 1.02 (inactive)
normalized growth (locus YAL021C, strain ccr4, stronger effect = lower value): 0.721 (active)
normalized growth (locus YAL026C, strain drs2, stronger effect = lower value): 0.14 (active)
normalized growth (locus YAL030W, strain snc1, stronger effect = lower value): 0.906 (active)
normalized growth (locus YBL061C, strain skt5, stronger effect = lower value): 0.846 (active)
normalized growth (locus YBR009C, strain hhf1, stronger effect = lower value): 0.833 (active)
normalized growth (locus YBR021W, strain FUR4, stronger effect = lower value): 0.753 (active)
normalized growth (locus YBR023C, strain chs3, stronger effect = lower value): 0.839 (active)
normalized growth (locus YBR171W, strain sec66, stronger effect = lower value): 0.887 (active)
normalized growth (locus YBR229C, strain ROT2, stronger effect = lower value): 0.932 (inactive)
normalized growth (locus YBR231C, strain swc5, stronger effect = lower value): 0.789 (active)
normalized growth (locus YBR279W, strain paf1, stronger effect = lower value): 0.94 (inactive)
normalized growth (locus YCL011C, strain gbp2, stronger effect = lower value): 0.867 (active)
normalized growth (locus YCL016C, strain dcc1, stronger effect = lower value): 0.85 (active)
normalized growth (locus YCL029C, strain bik1, stronger effect = lower value): 0.911 (inactive)
normalized growth (locus YCL061C, strain MRC1, stronger effect = lower value): 0.923 (inactive)
normalized growth (locus YCL069W, strain vba3, stronger effect = lower value): 0.892 (active)
normalized growth (locus YCR088W, strain abp1, stronger effect = lower value): 0.877 (active)
normalized growth (locus YDL005C, strain med2, stronger effect = lower value): 0.97 (inactive)
normalized growth (locus YDL035C, strain GPR1, stronger effect = lower value): 0.876 (inactive)
normalized growth (locus YDL040C, strain nat1, stronger effect = lower value): 0.944 (inactive)
normalized growth (locus YDL074C, strain BRE1, stronger effect = lower value): 0.963 (inactive)
normalized growth (locus YDL101C, strain DUN1, stronger effect = lower value): 0.943 (inactive)
normalized growth (locus YDL134C, strain PPH21, stronger effect = lower value): 0.871 (active)
normalized growth (locus YDL185W, strain tfp1, stronger effect = lower value): 0.988 (inactive)
normalized growth (locus YDL192W, strain arf1, stronger effect = lower value): 0.136 (active)
normalized growth (locus YDR001C, strain nth1, stronger effect = lower value): 0.929 (inactive)
normalized growth (locus YDR069C, strain doa4, stronger effect = lower value): 0.872 (active)
normalized growth (locus YDR101C, strain arx1, stronger effect = lower value): 0.891 (active)
normalized growth (locus YDR137W, strain rgp1, stronger effect = lower value): 0.974 (inactive)
normalized growth (locus YDR159W, strain sac3, stronger effect = lower value): 0.941 (inactive)
normalized growth (locus YDR162C, strain NBP2, stronger effect = lower value): 0.69 (active)
normalized growth (locus YDR195W, strain ref2): 1.01 (inactive)
normalized growth (locus YDR297W, strain sur2, stronger effect = lower value): 0.919 (active)
normalized growth (locus YDR318W, strain mcm21, stronger effect = lower value): 0.825 (active)
normalized growth (locus YDR334W, strain swr1, stronger effect = lower value): 0.98 (inactive)
normalized growth (locus YDR335W, strain msn5, stronger effect = lower value): 0.927 (inactive)
normalized growth (locus YDR388W, stronger effect = lower value): 0.668 (active)
normalized growth (locus YDR392W, strain spt3, stronger effect = lower value): 1.09 (inactive)
normalized growth (locus YDR502C, strain sam2, stronger effect = lower value): 0.847 (active)
normalized growth (locus YEL003W, strain gim4, stronger effect = lower value): 0.885 (active)
normalized growth (locus YEL037C, strain rad23, stronger effect = lower value): 0.901 (active)
normalized growth (locus YEL061C, strain CIN8 (second series), stronger effect = lower value): 0.948 (inactive)
normalized growth (locus YEL061C, strain CIN8, stronger effect = lower value): 0.982 (inactive)
normalized growth (locus YER015W, strain faa2, stronger effect = lower value): 0.979 (inactive)
normalized growth (locus YER016W, strain bim1, stronger effect = lower value): 0.95 (inactive)
normalized growth (locus YER110C, stronger effect = lower value): 1.01 (inactive)
normalized growth (locus YER111C, strain swi4, stronger effect = lower value): 0.96 (inactive)
normalized growth (locus YER155C, strain BEM2 (second series), stronger effect = lower value): 1.03 (inactive)
normalized growth (locus YER155C, strain BEM2, stronger effect = lower value): 1.03 (inactive)
normalized growth (locus YER167W, strain BCK2, stronger effect = lower value): 0.914 (inactive)
normalized growth (locus YFR010W, strain ubp6, stronger effect = lower value): 0.84 (active)
normalized growth (locus YGL078C, strain dbp3, stronger effect = lower value): 0.917 (active)
normalized growth (locus YGL086W, strain mad1, stronger effect = lower value): 0.863 (active)
normalized growth (locus YGL167C, strain pmr1, stronger effect = lower value): 0.744 (active)
normalized growth (locus YGL173C, strain kem1, stronger effect = lower value): 0.917 (inactive)
normalized growth (locus YGL227W, strain vid30, stronger effect = lower value): 0.943 (inactive)
normalized growth (locus YGL240W, strain doc1, stronger effect = lower value): 1 (inactive)
normalized growth (locus YGL248W, strain PDE1, stronger effect = lower value): 0.878 (active)
normalized growth (locus YGL253W, strain hxk2, stronger effect = lower value): 0.816 (active)
normalized growth (locus YGR078C, strain PAC10, stronger effect = lower value): 0.986 (inactive)
normalized growth (locus YGR135W, strain pre9, stronger effect = lower value): 0.932 (inactive)
normalized growth (locus YGR252W, strain gcn5, stronger effect = lower value): 0.923 (inactive)
normalized growth (locus YHR013C, strain ard1, stronger effect = lower value): 1.07 (inactive)
normalized growth (locus YHR027C, strain rpn1, stronger effect = lower value): 0.958 (inactive)
normalized growth (locus YHR030C, strain SLT2, stronger effect = lower value): 0.934 (inactive) and 0.145 (active)
normalized growth (locus YHR079C, strain IRE1 (second series), stronger effect = lower value): 0.837 (active)
normalized growth (locus YHR079C, strain IRE1, stronger effect = lower value): 0.164 (active)
normalized growth (locus YHR094C, strain hxt1, stronger effect = lower value): 0.877 (active)
normalized growth (locus YHR129C, strain ARP1, stronger effect = lower value): 0.932 (inactive)
normalized growth (locus YHR142W, strain chs7, stronger effect = lower value): 0.836 (active)
normalized growth (locus YHR200W, strain rpn10, stronger effect = lower value): 0.908 (active)
normalized growth (locus YIL066C, strain RNR3, stronger effect = lower value): 0.934 (inactive)
normalized growth (locus YIL073C, strain SPO22, stronger effect = lower value): 0.88 (inactive)
normalized growth (locus YIL125W, strain kgd1, stronger effect = lower value): 0.785 (active)
normalized growth (locus YIR030C, strain dcg1, stronger effect = lower value): 0.892 (active)
normalized growth (locus YJL092W, strain hpr5, stronger effect = lower value): 0.903 (active)
normalized growth (locus YJL095W, strain BCK1 (second series), stronger effect = lower value): 0.875 (active)
normalized growth (locus YJL095W, strain BCK1, stronger effect = lower value): 0.819 (inactive) and 0.137 (active)
normalized growth (locus YJL115W, strain asf1, stronger effect = lower value): 0.985 (inactive)
normalized growth (locus YJL129C, strain trk1, stronger effect = lower value): 0.707 (active)
normalized growth (locus YJL134W, strain LCB3, stronger effect = lower value): 0.949 (inactive)
normalized growth (locus YJL154C, strain vps35, stronger effect = lower value): 0.821 (active)
normalized growth (locus YJL164C, strain tpk1, stronger effect = lower value): 0.883 (active)
normalized growth (locus YJL166W, strain qcr8, stronger effect = lower value): 0.926 (inactive)
normalized growth (locus YJL168C, strain set2, stronger effect = lower value): 0.873 (active)
normalized growth (locus YJL187C, strain SWE1 (second series), stronger effect = lower value): 0.916 (inactive)
normalized growth (locus YJL187C, strain SWE1, stronger effect = lower value): 0.935 (inactive)
normalized growth (locus YJR043C, strain POL32, stronger effect = lower value): 0.968 (inactive)

From PubChem BioAssay AID1159580 (chemical genetic matrix, 2015)
